Screens as filed in PubChem.
The list is not random: actives were taken first. Their share in the collection is about 1.1%.
COUP-TFII inh = blocks human COUP-TFII nuclear receptor; P24468; HEK293T NGFI-A luciferase reporter, luminescence; inhibition, % at 8.6 µM; 0.7% of 370,000 active;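 active = inhibition above a per-plate cutoff, mean inhibition of test wells between control levels plus 3 SD, cut at about 38% in these data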;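 note: cells cotransfected with COUP-TFII expression vector driving the NGFI-A reporter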
SRC3 inh = human NCOA3 inhibition; 0.17% of 360,000 active; HEK293 GAL4-SRC3 luciferase reporter, luminescence; Q9Y6Q9; inhibition, % at 3.6 µM;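 active = inhibition above a per-campaign cutoff, the mean of all compounds plus 3 SD, cut at about 60% in these data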;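 note: higher means less SRC3-driven luciferase light from the GAL4 reporter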
NCOA1 inh = human NCOA1 inhibition; Q15788; HEK293 GAL4-SRC1 luciferase reporter, luminescence; inhibition, % at 3.6 µM; 0.12% of 360,000 active; AID 588354;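 active = inhibition above the campaign mean plus 3 SD, with each screening campaign given its own cutoff, cut at about 60% in these data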
SRC2 inh = human SRC2 (NCOA2) inhibition; Q15596; HEK293 GAL4-SRC2 luciferase reporter, luminescence; inhibition, % at 9 µM; 0.17% of 370,000 active;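 active = inhibition above the mean inhibition of all tested compounds plus 3 SD, set per campaign, cut at about 52% in these data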
Target sequence (Q15596 whole entry, looked up, the tested form may be a part): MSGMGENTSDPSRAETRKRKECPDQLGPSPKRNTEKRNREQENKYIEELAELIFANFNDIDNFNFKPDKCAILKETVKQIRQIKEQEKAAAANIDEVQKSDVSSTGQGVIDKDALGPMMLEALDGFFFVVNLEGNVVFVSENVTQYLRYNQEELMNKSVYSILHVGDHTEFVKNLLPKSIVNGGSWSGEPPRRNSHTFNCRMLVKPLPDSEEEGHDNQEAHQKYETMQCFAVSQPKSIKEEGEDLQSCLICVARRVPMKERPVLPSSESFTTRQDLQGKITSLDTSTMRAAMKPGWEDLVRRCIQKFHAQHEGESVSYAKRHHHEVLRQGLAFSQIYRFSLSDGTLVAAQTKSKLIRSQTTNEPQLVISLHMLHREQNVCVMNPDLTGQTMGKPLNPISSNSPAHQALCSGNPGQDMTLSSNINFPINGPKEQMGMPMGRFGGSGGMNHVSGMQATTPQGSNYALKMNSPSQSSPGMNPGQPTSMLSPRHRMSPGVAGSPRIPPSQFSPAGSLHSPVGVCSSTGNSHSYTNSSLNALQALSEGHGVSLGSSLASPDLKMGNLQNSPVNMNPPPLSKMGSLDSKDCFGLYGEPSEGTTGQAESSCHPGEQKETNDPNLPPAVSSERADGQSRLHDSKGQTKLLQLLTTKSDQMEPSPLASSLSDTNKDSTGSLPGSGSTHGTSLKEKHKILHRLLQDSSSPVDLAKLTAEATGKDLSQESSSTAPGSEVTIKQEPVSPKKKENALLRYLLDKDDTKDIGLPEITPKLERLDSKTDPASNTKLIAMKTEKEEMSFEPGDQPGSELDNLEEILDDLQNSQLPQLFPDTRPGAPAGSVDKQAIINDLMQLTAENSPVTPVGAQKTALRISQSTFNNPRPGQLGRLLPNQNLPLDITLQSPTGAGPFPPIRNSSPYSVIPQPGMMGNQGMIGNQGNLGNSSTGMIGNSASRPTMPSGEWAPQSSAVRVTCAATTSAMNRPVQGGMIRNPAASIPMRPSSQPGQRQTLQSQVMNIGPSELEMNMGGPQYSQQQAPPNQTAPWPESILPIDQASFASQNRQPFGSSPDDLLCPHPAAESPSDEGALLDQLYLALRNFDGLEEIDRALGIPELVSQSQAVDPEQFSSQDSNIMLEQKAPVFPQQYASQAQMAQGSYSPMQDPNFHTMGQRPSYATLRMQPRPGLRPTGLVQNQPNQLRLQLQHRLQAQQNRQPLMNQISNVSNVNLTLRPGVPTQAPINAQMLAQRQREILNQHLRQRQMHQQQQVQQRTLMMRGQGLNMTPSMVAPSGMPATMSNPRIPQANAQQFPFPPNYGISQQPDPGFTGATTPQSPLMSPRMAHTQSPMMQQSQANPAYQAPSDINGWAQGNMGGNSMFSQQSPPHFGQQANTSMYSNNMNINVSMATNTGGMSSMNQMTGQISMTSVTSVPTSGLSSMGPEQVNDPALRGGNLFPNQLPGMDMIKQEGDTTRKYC
LRH-1 inv ag = suppresses constitutive activity of human LRH-1 | O00482 | HEK293T StAR-luciferase reporter, LRH-1 transfected, 24 h | inhibition, % at 3.6 µM | 0.13% of 360,000 active | AID 602396;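 active = inhibition above the mean inhibition of all tested compounds plus 3 SD, cut at about 73% in these data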
GalR3 antagonist = human GalR3 antagonism; O60755; AID 651719; 0.44% of 360,000 active; inhibition, % at 3 µM; HEK293 GalR3-CNG cAMP membrane potential fluorescence; galR3 body fused to GalR1 C-terminus;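 active = inhibition above the screen-wide average plus 3 SD, cut at about 13% in these data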;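 note: forskolin and galanin both at EC90 stimulate the cells; cAMP rise reported by CNG channel membrane potential dye signal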
VP16 Luc counter = counter-screen for COUP-TFII antagonists: inhibitors of VP16; shares compounds with COUP-TFII inh; HEK293 Gal4-VP16 luciferase reporter, luminescence; inhibition, % at 8.5 µM; 25% of 2,500 active; AID 687007; in the data active = inhibition above about 13%
NR2F2 inh conf = confirmation of human COUP-TFII (NR2F2) inhibitors; shares compounds with COUP-TFII inh; inhibition, % at 8.5 µM; HEK293 NGFI-A luciferase reporter, luminescence; 45% of 2,500 active; AID 687008;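 active = mean inhibition over three repeats above a set limit taken from the earlier primary screen, cut at about 38% in these data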
Large screens that a line does not name were inactive (follow-up assays come after a bar, where shown).

CC(C)(C)c1ccc(Oc2ccc(N)cn2)cc1	COUP-TFII inh 78, SRC2 inh 86 | VP16 Luc counter 76 | NR2F2 inh conf 67
COc1cc(SC)ccc1C(=O)Nc1nc2ccccc2[nH]1	COUP-TFII inh 100, SRC3 inh 92, NCOA1 inh 93, SRC2 inh 95, LRH-1 inv ag 93 | VP16 Luc counter 96 | NR2F2 inh conf 108
O=C(NNC(=O)c1cccc(S(=O)(=O)N2CCc3ccccc32)c1)c1ccccc1	COUP-TFII inh 41 | VP16 Luc counter inactive | NR2F2 inh conf inactive
O=C(Nc1ccc(-c2cn3ccsc3n2)cc1)c1ccc(F)c(S(=O)(=O)N2CCOCC2)c1	COUP-TFII inh 47 | VP16 Luc counter inactive | NR2F2 inh conf inactive
Cc1cc(Oc2ccc(N)cn2)cc(C)c1Cl	COUP-TFII inh 38 | VP16 Luc counter inactive | NR2F2 inh conf inactive
O=C(N/N=C/c1ccc(OC(F)F)cc1)c1ccc(Br)cc1	none
O=c1c2ccccc2oc2ccc(C#CC3(O)CCCCC3)cc12	none
CCN(CC)c1ccc2cc(-c3nc4ccccc4[nH]3)c(=O)oc2c1	none (no result: COUP-TFII inh, SRC2 inh, GalR3 antagonist)
O=C(OC12CCCN(C1)/C(=C/c1ccncc1)C2)c1ccccc1 (stereo not drawn)	COUP-TFII inh 45 (no result: SRC3 inh, NCOA1 inh, LRH-1 inv ag, GalR3 antagonist) | VP16 Luc counter inactive | NR2F2 inh conf inactive
COc1ccc2sc3cccc(NCCN(C)C)c3c(=O)c2c1	none
COC(=O)C[C@H]1CC[C@@H](NC(=O)Nc2c(C)noc2C)[C@@H](CO)O1	none (no result: SRC3 inh, NCOA1 inh)
CN(C)CCCNC(=O)c1ccc(Cl)c(S(=O)(=O)N2CCCCCC2)c1	none
N#CCOc1nc(N2CCCCC2)nc(N2CCCCC2)n1	none
CCOc1ccc(S(=O)(=O)Nc2cc(SCC(=O)O)c(O)c3ccccc23)cc1	none
O=S(=O)(/C=C/C=C/S(=O)(=O)c1ccccc1)c1ccccc1	COUP-TFII inh 50.6 | VP16 Luc counter 49.3 | NR2F2 inh conf 71.6
COC(=O)C12OCC34C(CC5C(C)=C(O)C(=O)CC5(C)C3C(O)C1O)OC(=O)C(OC(=O)C=C(C)C)C24 (stereo not drawn)	COUP-TFII inh 93, SRC3 inh 94, NCOA1 inh 96, SRC2 inh 83, LRH-1 inv ag 97 | VP16 Luc counter inactive | NR2F2 inh conf 86
O=C(Nc1cccc(O)c1)c1cc(-c2ccccc2Cl)on1	COUP-TFII inh 60 | VP16 Luc counter inactive | NR2F2 inh conf inactive
COc1cc(C(O)c2nc(-c3cccc(C(C)C)c3)cs2)ccc1F (stereo not drawn)	none
COC(=O)[C@]12C[C@H](CC(=O)NCCCCc3ccccc3)C(=O)N(CCC3=CCCCC3)C1=C[C@H](C(C)(C)C)O[C@@H]2C	none (no result: SRC3 inh, NCOA1 inh, LRH-1 inv ag)
NC(=O)[C@@H]1CC2(CC(c3cccc(NC(=O)COc4ccc(Cl)cc4)c3)=NO2)CN1C(=O)COc1ccc(Cl)cc1 (stereo partly drawn)	COUP-TFII inh 45.2 | VP16 Luc counter inactive | NR2F2 inh conf inactive
N#CC(C#N)c1ccnc2ccccc12	COUP-TFII inh 40 | VP16 Luc counter inactive | NR2F2 inh conf inactive
CCOC(=O)CNC(=O)CNC(=O)c1ccc(OC(C)C)cc1	none
CC(=O)c1ccc(S(=O)(=O)N2CCN(CCOc3ccc(Br)cc3)CC2)cc1	COUP-TFII inh 63.0 | VP16 Luc counter inactive | NR2F2 inh conf 49.7
O=C(Nc1ccccc1)/C(=C/c1ccccc1)NC(=O)c1ccco1	none
COc1ccc(N=C2SCC(=O)N2CCc2ccc(OC)c(OC)c2)cc1	none
Cn1c(=O)c2c(nc(NC3CCCCC3)n2Cc2ccccc2)n(C)c1=O	none
CCN(CC)c1nc(-c2ccccn2)nc(-c2ccccc2)c1C#N	COUP-TFII inh 41.2 | VP16 Luc counter inactive | NR2F2 inh conf inactive
COc1ccccc1Cc1c(C2CCCCC2)nc2c(C)cc(Br)cn12	none (no result: SRC3 inh, NCOA1 inh, LRH-1 inv ag)
O=C(CNc1cccc(S(=O)(=O)N2CCCC2)c1)Nc1ccc(C(F)(F)F)cc1	COUP-TFII inh 40 | VP16 Luc counter inactive | NR2F2 inh conf inactive
CCOc1ccc(-c2nc(CSCC(=O)N3CCN(c4cccc(OC)c4)CC3)c(C)o2)cc1	COUP-TFII inh 66, SRC2 inh 59 (no result: GalR3 antagonist) | VP16 Luc counter 17 | NR2F2 inh conf 44
CCOC(=O)C1(C(=O)OCC)N=C(c2ccccc2)C=C1c1ccccc1	none (no result: SRC3 inh, NCOA1 inh, LRH-1 inv ag)
COc1ccc(CC(=O)Nc2cccc(SC)c2)cc1OC	COUP-TFII inh 40.8 | VP16 Luc counter 16.7 | NR2F2 inh conf 38.5
Cc1ccccc1C(=O)N[C@H](C(=O)N1CCC[C@H]1C(=O)NC1CCCC1)c1ccccc1	none (no result: SRC3 inh, NCOA1 inh, LRH-1 inv ag)
COc1ccc(N(C(C)C(=O)N2CCC(Cc3ccccc3)CC2)S(C)(=O)=O)cc1 (stereo not drawn)	COUP-TFII inh 42 | VP16 Luc counter inactive | NR2F2 inh conf inactive
COc1ccccc1C(=O)Nc1nc2ccccc2[nH]1	COUP-TFII inh 98, SRC3 inh 80, NCOA1 inh 84, SRC2 inh 94, LRH-1 inv ag 84 | VP16 Luc counter 87 | NR2F2 inh conf 100
CC(C)(C)OC(=O)NCc1ccccc1/C=C/S(=O)(=O)NCCc1ccccc1	none (no result: SRC3 inh, NCOA1 inh, LRH-1 inv ag, GalR3 antagonist)
CN(C(=O)C(C)(C)C)c1ccc(OCC(=O)N2CCc3ccccc3C2)cc1	COUP-TFII inh 48 | VP16 Luc counter inactive | NR2F2 inh conf 48
C=CCN(C)C(C#CCCCC)c1ccccc1 (stereo not drawn)	none (no result: SRC3 inh, NCOA1 inh, SRC2 inh, LRH-1 inv ag, GalR3 antagonist)
CCN(CC)S(=O)(=O)c1cc(NC(=O)C2CC(=O)N(Cc3ccccc3)C2)ccc1Cl (stereo not drawn)	COUP-TFII inh 53.1 | VP16 Luc counter inactive | NR2F2 inh conf inactive
Cc1cc(C)n(Cc2ccc(NC(=O)c3ccc(COc4ccccc4Br)cc3)cc2)n1	COUP-TFII inh 63 | VP16 Luc counter inactive | NR2F2 inh conf inactive
OCC1(Cc2ccccc2)CCN(Cc2cnc(-c3ccc(Cl)cc3)nc2)CC1	COUP-TFII inh 43 | VP16 Luc counter inactive | NR2F2 inh conf inactive
Cc1ccnc2c1ccc1cccnc12	none
COc1ccc(CN2C(=O)[C@@](O)(c3cccn3C)c3cc(F)ccc32)cc1	none (no result: SRC3 inh, NCOA1 inh, LRH-1 inv ag, GalR3 antagonist)
CCN(CC)S(=O)(=O)c1ccc(N2CCOCC2)c(NC(=O)CCOc2ccccc2)c1	none
